Biological target: Solute carrier family 2, facilitated glucose transporter member 1 (Homo sapiens) (UniProt P11166)
Test: ST_JUDE_LEISH: Cytotoxicity at 2uM final concentration against transgenic Leishmania Mexicana promastigotes LmGLUT1 that are glucose transport deficient and complemented with the human glucose transporter GLUT1. Activity is measured by DNA content using SYBR green in vitro
Assay type: functional

Chain of Solute carrier family 2, facilitated glucose transporter member 1 (Homo sapiens) (P11166 whole entry): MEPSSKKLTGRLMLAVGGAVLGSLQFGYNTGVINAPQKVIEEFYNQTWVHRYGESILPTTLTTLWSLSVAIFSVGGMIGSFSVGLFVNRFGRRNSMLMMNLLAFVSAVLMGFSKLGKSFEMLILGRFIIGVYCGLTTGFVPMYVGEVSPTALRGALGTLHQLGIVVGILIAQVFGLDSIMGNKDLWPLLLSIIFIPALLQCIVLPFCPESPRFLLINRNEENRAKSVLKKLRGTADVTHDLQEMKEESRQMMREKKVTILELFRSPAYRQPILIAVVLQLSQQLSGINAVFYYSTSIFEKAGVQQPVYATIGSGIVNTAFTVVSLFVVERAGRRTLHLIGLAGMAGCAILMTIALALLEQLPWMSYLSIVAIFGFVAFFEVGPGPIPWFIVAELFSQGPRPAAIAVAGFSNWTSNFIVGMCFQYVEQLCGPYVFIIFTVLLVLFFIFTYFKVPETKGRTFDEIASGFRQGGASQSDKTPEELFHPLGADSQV

SMILES | inhibition
CC1(CCc2ccccc2)N=C(N)N=C(N)C1c1ccc(Cl)c(Cl)c1 (stereo not given) | 9.55%
CC(C)Oc1ccc2c(c1)OC(c1ccccc1)(C(F)(F)F)NC2=O (stereo not given) | 14.6%
COc1ccc(Nc2nccc(NCCNC(=O)Nc3cc(C)ccc3C)n2)cc1 | 11.1%
COc1ccc(C(=O)C2CCN(CCCCNC(=O)c3ccc(NC(=O)c4cc(Cl)cc(Cl)c4)cc3)CC2)cc1 | 3.02%
Cc1noc(-c2ccccc2)c1NC(=O)NC1CCN(CCCCCNC(=O)/C=C/c2ccc(Cl)c(Cl)c2)CC1 | 4.35%
Fc1ccc2[nH]c(-c3ccc(-c4ccc(CNCc5ccccc5)cc4)cc3)nc2c1 | 12.6%
Cc1cccc2nc(-c3cccc(-c4cccc(NC(=O)NC5CC5c5ccccc5)c4)c3)[nH]c12 (stereo not given) | 1.8%
CCCCOc1c(CNCCCCCCNCc2ccc3ccccc3c2OCCCC)ccc2ccccc12 | 99.5%
Cc1cc(Cl)ccc1NC(=O)Nc1ccc2nccc(N3CCN(C)CC3)c2c1 | 3.07%
O=C(C1CC1)N1c2ccccc2CCc2ccccc21 | -0.93%
COc1cc2nc(N3CCC(CNC(=O)c4ccc(-c5ccc(C#N)cc5C)cc4)CC3)nc(N)c2cc1OC | 1.67%
CC(C)(C)C(=O)Nc1ccccc1Oc1ccc(Cl)cc1 | 5.77%
Cc1cc(N2CCN(C3CCCCC3)CC2)nc2cccc(O)c12 | -1.8%
CC1C(c2cccc(Cl)c2)OCC(C)(C)N1C(=O)CCN1CCCCC1 (stereo not given) | -1.47%
CCN(CC)CCN(CCN(CC)CC)c1ccc2c(c1)Sc1c(Cl)ccc(Cl)c1S2 | 1.42%
Fc1ccc2[nH]c(-c3cccc(-c4cccc(CNCCc5ccncc5)c4)c3)nc2c1 | 11.1%
O=C(Nc1cccc(-c2ccc(-c3nc4ccccc4[nH]3)cc2)c1)c1csnn1 | 1.19%
COc1ccc(Cl)cc1N1CCN(CCCNC(=O)c2ccc(-c3nc4cc(Cl)c(C)cc4[nH]3)s2)CC1 | 4.06%
CC(C)(C)c1ccc(NC(=O)N[C@@H]2CCN(c3ccnc4ccccc34)C2)cc1 | 0.09%
CCN(CC)CCN(Cc1ccc(-c2ccc(C(F)(F)F)cc2)cc1)C(=O)Cn1c(CCc2cccc(F)c2F)nc(=O)c2cc(C)ccc21 | 5.28%

SMILES | inhibition
Cc1cccc2nc(-c3ccc(-c4cccc(NC(=O)c5cncn5C)c4)s3)[nH]c12 | 0.66%
Cc1ccc(C(=O)Nc2ccc(F)cc2)cc1-c1nc(NC2CC(C)(C)NC(C)(C)C2)nc2c1ccc(=O)n2-c1c(F)cccc1F | 4.77%
COc1ccc(-c2cccc(NC(=O)c3ccc(C#N)cc3)c2)cc1CN1CCCC1 | 11.3%
Cc1cccc2nc(-c3cccc(-c4cccc(NC(=O)c5cn(C)c(=O)n5C)c4)c3)[nH]c12 | 1.98%
Cc1ccc(-c2cc(C(=O)Nc3ccc(S(=O)(=O)N4CCCC(C)C4)cc3)[nH]n2)c(O)c1 (stereo not given) | -1.53%
CCN(C)C(=O)n1ncc2c3c(N)nc(N)nc3ccc21 | 3.44%
CC(C)c1cccc(OCC2CCN(c3ncc(C(=O)Nc4ccccc4)cc3Cl)CC2)c1 | 2.96%
CC(Oc1ccc(Cl)cc1Cl)c1nc(-c2ccc(NC(=O)c3ccco3)cc2)no1 (stereo not given) | 2.46%
COc1cc(CCNc2nc(NCc3cccc4ccccc34)nc(N3CCC(N)CC3)n2)ccc1O | 5.69%
N#Cc1ccc(NC(=O)c2ccc(Cc3ccc4c(c3)CCN(C3CCC3)CC4)cn2)cc1 | 9.64%
Cn1cnc(CCNC(=O)c2ccc(-c3cccc(-c4nc5cc(C(F)(F)F)ccc5[nH]4)c3)cc2)c1 | 4.83%
CCc1cc2c3c(N)nc(N)nc3ccc2n1CC | 40.4%
CCCCCOc1ccc(C(O)C(CN2CCCCC2)c2ccccc2)cc1 (stereo not given) | 5.64%
COc1ccc2nccc(NC(=O)C3(O)CCC(NCc4ccc5c(c4)NCCS5)CC3)c2n1 (stereo not given) | 15%
Nc1ccc2nc(C=Cc3ccccc3)[nH]c2c1 | 1.45%
CC(C)CCN1CCC(Oc2ccc(NC(=O)c3cccs3)cc2Cl)CC1 | 0.82%
Cc1cnccc1/C=C/c1cccc(OCCN2CCc3ccc(S(C)(=O)=O)cc3CC2)c1 | 1.95%
Cc1cc(=O)c2cc(Oc3ccc(OC(F)(F)F)cc3)ccc2[nH]1 | -0.06%
COc1ccc2c(c1)OC(C)(C)CC2=NOS(=O)(=O)c1ccc(C)cc1 | 2.81%
CCOc1ccccc1C1C(C(=O)C(C)(C)C)N2c3ccc(Br)cc3C=CC2C12C(=O)c1ccccc1C2=O (stereo not given) | 72.3%

Biological target: Hexose transporter 1 (Plasmodium falciparum) (UniProt O97467)
Test: ST_JUDE_LEISH: Cytotoxicity at 2uM final concentration against transgenic Leishmania Mexicana promastigotes LmPfHT that are glucose transport deficient and complemented with the Plasmodium falciparum hexose transporter. Activity is measured by DNA content using SYBR green in vitro
Assay type: functional

SMILES | inhibition
CC1(CCc2ccccc2)N=C(N)N=C(N)C1c1ccc(Cl)c(Cl)c1 (stereo not given) | 9.47%
CC(C)Oc1ccc2c(c1)OC(c1ccccc1)(C(F)(F)F)NC2=O (stereo not given) | 12.2%
COc1ccc(Nc2nccc(NCCNC(=O)Nc3cc(C)ccc3C)n2)cc1 | 9.29%
COc1ccc(C(=O)C2CCN(CCCCNC(=O)c3ccc(NC(=O)c4cc(Cl)cc(Cl)c4)cc3)CC2)cc1 | 4.08%
Cc1noc(-c2ccccc2)c1NC(=O)NC1CCN(CCCCCNC(=O)/C=C/c2ccc(Cl)c(Cl)c2)CC1 | 5.32%
Fc1ccc2[nH]c(-c3ccc(-c4ccc(CNCc5ccccc5)cc4)cc3)nc2c1 | 8.67%
Cc1cccc2nc(-c3cccc(-c4cccc(NC(=O)NC5CC5c5ccccc5)c4)c3)[nH]c12 (stereo not given) | 2.2%
CCCCOc1c(CNCCCCCCNCc2ccc3ccccc3c2OCCCC)ccc2ccccc12 | 49.1%
Cc1cc(Cl)ccc1NC(=O)Nc1ccc2nccc(N3CCN(C)CC3)c2c1 | 6.28%
O=C(C1CC1)N1c2ccccc2CCc2ccccc21 | -0.1%
COc1cc2nc(N3CCC(CNC(=O)c4ccc(-c5ccc(C#N)cc5C)cc4)CC3)nc(N)c2cc1OC | 1.27%
CC(C)(C)C(=O)Nc1ccccc1Oc1ccc(Cl)cc1 | 4.21%
Cc1cc(N2CCN(C3CCCCC3)CC2)nc2cccc(O)c12 | -0.66%
CC1C(c2cccc(Cl)c2)OCC(C)(C)N1C(=O)CCN1CCCCC1 (stereo not given) | -0.69%
CCN(CC)CCN(CCN(CC)CC)c1ccc2c(c1)Sc1c(Cl)ccc(Cl)c1S2 | 6.29%
Fc1ccc2[nH]c(-c3cccc(-c4cccc(CNCCc5ccncc5)c4)c3)nc2c1 | 10.6%
O=C(Nc1cccc(-c2ccc(-c3nc4ccccc4[nH]3)cc2)c1)c1csnn1 | 1.58%
COc1ccc(Cl)cc1N1CCN(CCCNC(=O)c2ccc(-c3nc4cc(Cl)c(C)cc4[nH]3)s2)CC1 | 1.78%
CC(C)(C)c1ccc(NC(=O)N[C@@H]2CCN(c3ccnc4ccccc34)C2)cc1 | -0.25%
CCN(CC)CCN(Cc1ccc(-c2ccc(C(F)(F)F)cc2)cc1)C(=O)Cn1c(CCc2cccc(F)c2F)nc(=O)c2cc(C)ccc21 | 9.2%

SMILES | inhibition
Cc1cccc2nc(-c3ccc(-c4cccc(NC(=O)c5cncn5C)c4)s3)[nH]c12 | 2.43%
Cc1ccc(C(=O)Nc2ccc(F)cc2)cc1-c1nc(NC2CC(C)(C)NC(C)(C)C2)nc2c1ccc(=O)n2-c1c(F)cccc1F | 3.62%
COc1ccc(-c2cccc(NC(=O)c3ccc(C#N)cc3)c2)cc1CN1CCCC1 | 11.1%
Cc1cccc2nc(-c3cccc(-c4cccc(NC(=O)c5cn(C)c(=O)n5C)c4)c3)[nH]c12 | 1.44%
Cc1ccc(-c2cc(C(=O)Nc3ccc(S(=O)(=O)N4CCCC(C)C4)cc3)[nH]n2)c(O)c1 (stereo not given) | -1.98%
CCN(C)C(=O)n1ncc2c3c(N)nc(N)nc3ccc21 | 4.56%
CC(C)c1cccc(OCC2CCN(c3ncc(C(=O)Nc4ccccc4)cc3Cl)CC2)c1 | 1.07%
CC(Oc1ccc(Cl)cc1Cl)c1nc(-c2ccc(NC(=O)c3ccco3)cc2)no1 (stereo not given) | 1.87%
COc1cc(CCNc2nc(NCc3cccc4ccccc34)nc(N3CCC(N)CC3)n2)ccc1O | 4.98%
N#Cc1ccc(NC(=O)c2ccc(Cc3ccc4c(c3)CCN(C3CCC3)CC4)cn2)cc1 | 10.6%
Cn1cnc(CCNC(=O)c2ccc(-c3cccc(-c4nc5cc(C(F)(F)F)ccc5[nH]4)c3)cc2)c1 | 4.43%
CCc1cc2c3c(N)nc(N)nc3ccc2n1CC | 58%
CCCCCOc1ccc(C(O)C(CN2CCCCC2)c2ccccc2)cc1 (stereo not given) | 4.91%
COc1ccc2nccc(NC(=O)C3(O)CCC(NCc4ccc5c(c4)NCCS5)CC3)c2n1 (stereo not given) | 22.5%
Nc1ccc2nc(C=Cc3ccccc3)[nH]c2c1 | 0.85%
CC(C)CCN1CCC(Oc2ccc(NC(=O)c3cccs3)cc2Cl)CC1 | 4.49%
Cc1cnccc1/C=C/c1cccc(OCCN2CCc3ccc(S(C)(=O)=O)cc3CC2)c1 | 2.77%
Cc1cc(=O)c2cc(Oc3ccc(OC(F)(F)F)cc3)ccc2[nH]1 | 0.96%
COc1ccc2c(c1)OC(C)(C)CC2=NOS(=O)(=O)c1ccc(C)cc1 | 0.98%
CCOc1ccccc1C1C(C(=O)C(C)(C)C)N2c3ccc(Br)cc3C=CC2C12C(=O)c1ccccc1C2=O (stereo not given) | 76.5%

From ChEMBL document CHEMBL3433997, “St. Jude Leishmania screening dataset” (2016)
